Consider five compounds from PubChem BioAssay.

Each structure is given as a SMILES string. Records with an inconclusive call do not appear. Calls of active or inactive are those of the source.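 Rule for the calls, unless noted: active = inhibition above 54%, about 3 SD of non-fluorescent compounds; inactive = the rest.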

The nature of test [1]: yeast TOR pathway RPL19A-GFP modulators, primary screen, cell-based, S. cerevisiae, multiplex flow cytometry (AID 1862; in the data active = percent of DMSO control GFP below about 86%;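 note: lower values mimic rapamycin by blocking the RPL19A rise seen in DMSO cells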). The following applies: S. cerevisiae RPL19A-GFP strain, flow cytometry fluorescence, 3 h; at 10 µM; stronger effect = lower value.
Test [2] can be described thus: modulators of MEP2-GFP levels in yeast, primary screen, S. cerevisiae, multiplex flow cytometry (AID 1867;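 active = GFP response, as percent of the DMSO control, above the screen-wide mean plus 3 SD, about 139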;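 note: median GFP channel fluorescence of barcode-gated MEP2-GFP cells measured by flow cytometry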). The following applies: S. cerevisiae MEP2-GFP strain, 3 h, at 10 µM, stronger effect = higher value, 100% means same as DMSO wells.
Test [3] is described as follows: modulators of CIT2-GFP expression in yeast, primary screen, S. cerevisiae, GFP fusion, multiplex flow cytometry (AID 1870;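 active = percent response above a set limit, the screen-wide mean plus 3 SD, cut at about 130% in these data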;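 note: barcoded CIT2-GFP strain pooled with four other GFP strains with rapamycin as positive control; median GFP fluorescence per well over plate mean of DMSO wells so 100% = DMSO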). The following applies: 3 h, at 10 µM, stronger effect = higher value.
Test [4] in a line: modulators of LAP4-GFP expression in yeast, primary screen, S. cerevisiae, multiplex flow cytometry (AID 1873;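 active = GFP signal, as percent of the solvent control, above the screen mean plus 3 SD, about 149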). The note with it: 3 h, at 10 µM, stronger effect = higher value.
Test [5] in a line: modulators of AGP1-GFP expression in yeast TOR pathway, primary screen, cell-based, multiplex flow cytometry, S. cerevisiae (AID 1887;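 active = GFP signal above the screen-wide mean plus 3 SD, that is over about 124.5% of the solvent control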;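 note: AGP1-GFP fusion strain of S. cerevisiae within a five-strain barcoded multiplex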). The following applies: 3 h, at 10 µM, stronger effect = higher value.
Test [6] can be described thus: inhibitors of CD8+ T cell-vesicle binding, pilot screen, LFA-1/ICAM-1 modulator project, MLPCN validation set, flow cytometry (AID 2523;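 active = response below a set limit, under 55% cells CD8-positive and vesicle-bound, and CD8 cells' 90th-percentile brightness under 279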;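 for vesicle binding response: mean PE anti-B7-1 fluorescence of CD8+ cells relative to row control; 100% = QL9-loaded vesicles with DMSO vehicle in the same plate row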). The note with it: 2C mouse CD8+ T cells, at 7 µM, stronger effect = lower value; double positive events: measured here: CD8+/vesicle+ event percentage.
Test [7] concerns the target Integrin beta-1 (Homo sapiens) + Integrin alpha-4 (Homo sapiens) (UniProt P13612+P05556). As to the kind of experiment: inhibition of HUTS-21 binding to VLA-4, pilot screen, VLA-4 allosteric modulator project, U937 cells, HUTS-21 mAb, flow cytometry, validation set (AID 2674;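 active = inhibition above 50%, about 3 SD of the validation set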;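 note: antibody binding induced by the VLA-4 ligand LDV present at three times its Kd; 0% = LDV ligand with antibody and no compound and 100% = antibody without LDV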). The following applies: HUTS-21 LIBS mAb binding, at 6.7 µM, stronger effect = higher value, binding induced by LDV ligand.

Test [8] in a line: superoxide lowering in aged yeast cells, pilot screen, validation compound set (AID 2706;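 active = superoxide response below 65% of plate, a cut near 3 SD across the whole screen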;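 note: yeast exposed to compound for one week at 30 degrees C before staining; 100% = mean of all compound wells on the same plate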). The following applies: S. cerevisiae aging, superoxide DHE fluorescence; at 10 µM; stronger effect = lower value.
For test [9], the target named is Beta-adrenergic receptor kinase 1 (Homo sapiens) (UniProt P25098). As to the kind of experiment: GRK2 binders displacing RNA aptamer, biochemical, validation, human GRK2, bead flow cytometry (AID 488806;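 active = aptamer binding inhibition above 30%, about 3 SD of noise from non-fluorescent compounds; inactive = inhibition at or below 30%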). The following applies: bead-bound GRK2, FAM-aptamer displacement, at 10 µM, stronger effect = higher value.
Chain of Beta-adrenergic receptor kinase 1 (Homo sapiens) (P25098 whole entry, looked up): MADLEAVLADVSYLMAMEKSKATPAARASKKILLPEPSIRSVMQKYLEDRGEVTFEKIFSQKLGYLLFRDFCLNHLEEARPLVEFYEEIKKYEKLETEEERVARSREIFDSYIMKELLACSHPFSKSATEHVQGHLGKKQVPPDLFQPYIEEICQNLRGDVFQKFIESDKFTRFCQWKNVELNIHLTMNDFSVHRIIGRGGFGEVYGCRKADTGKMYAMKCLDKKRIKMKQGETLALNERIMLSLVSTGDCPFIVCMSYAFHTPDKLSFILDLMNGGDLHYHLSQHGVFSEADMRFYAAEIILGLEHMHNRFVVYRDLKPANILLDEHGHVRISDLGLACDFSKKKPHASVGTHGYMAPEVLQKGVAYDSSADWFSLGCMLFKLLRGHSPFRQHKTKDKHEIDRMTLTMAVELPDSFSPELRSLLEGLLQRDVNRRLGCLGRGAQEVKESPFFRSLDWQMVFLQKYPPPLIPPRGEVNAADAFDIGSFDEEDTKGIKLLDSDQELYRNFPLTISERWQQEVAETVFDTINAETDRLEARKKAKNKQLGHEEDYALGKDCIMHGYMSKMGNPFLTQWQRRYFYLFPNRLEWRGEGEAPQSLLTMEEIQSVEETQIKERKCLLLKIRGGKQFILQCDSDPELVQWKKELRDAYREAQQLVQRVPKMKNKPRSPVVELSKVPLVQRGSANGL
Test [10] deals with Beta-2 adrenergic receptor (Homo sapiens) (UniProt P07550). The experiment in a line: beta2AR agonists driving receptor internalization, pilot screen, cell-based, FAP fluorogen, flow cytometry, validation set (AID 504459;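 active = percent response above 42, roughly 3 SD of non-fluorescent test compounds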;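 note: agonist-driven loss of surface beta2AR via internalization measured by FAP dye flow cytometry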). The note with it: Am2.2-beta2AR cells, FAP surface receptor flow cytometry; at 10 µM; stronger effect = higher value.
Chain of Beta-2 adrenergic receptor (Homo sapiens) (P07550 whole entry, looked up): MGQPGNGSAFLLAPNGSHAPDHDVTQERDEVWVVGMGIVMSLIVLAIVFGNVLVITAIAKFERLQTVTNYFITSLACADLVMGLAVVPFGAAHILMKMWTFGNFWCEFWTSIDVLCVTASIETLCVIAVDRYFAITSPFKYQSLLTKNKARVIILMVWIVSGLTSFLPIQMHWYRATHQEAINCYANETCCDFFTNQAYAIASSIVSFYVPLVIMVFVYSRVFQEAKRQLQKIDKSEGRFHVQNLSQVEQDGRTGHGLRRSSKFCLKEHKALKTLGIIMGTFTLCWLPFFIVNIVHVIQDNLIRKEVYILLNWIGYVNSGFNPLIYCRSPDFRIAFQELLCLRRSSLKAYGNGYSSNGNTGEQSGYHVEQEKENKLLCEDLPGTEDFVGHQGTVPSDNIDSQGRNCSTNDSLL
Test [11] deals with AP-2 complex subunit beta (Homo sapiens) (UniProt P63010). The experiment in a line: inhibitors of arrestin peptide binding to AP2, pilot screen, biochemical, validation set, GST-AP2 beads, flow cytometry (AID 504541).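 Note: AP2 carries R879A mutation and is captured from E. coli lysate; bead-bound FITC arrestin peptide fluorescence measuring arrestin peptide binding to AP2; 0% = DMSO wells and 100% = excess unlabeled arrestin peptide control.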 The following applies: FITC arrestin peptide, at 10 µM, stronger effect = higher value, AP2 beta2 appendage fragment, R879A mutant.
Chain of AP-2 complex subunit beta (Homo sapiens) (P63010 whole entry, looked up, the tested form may be a part, one chain of several): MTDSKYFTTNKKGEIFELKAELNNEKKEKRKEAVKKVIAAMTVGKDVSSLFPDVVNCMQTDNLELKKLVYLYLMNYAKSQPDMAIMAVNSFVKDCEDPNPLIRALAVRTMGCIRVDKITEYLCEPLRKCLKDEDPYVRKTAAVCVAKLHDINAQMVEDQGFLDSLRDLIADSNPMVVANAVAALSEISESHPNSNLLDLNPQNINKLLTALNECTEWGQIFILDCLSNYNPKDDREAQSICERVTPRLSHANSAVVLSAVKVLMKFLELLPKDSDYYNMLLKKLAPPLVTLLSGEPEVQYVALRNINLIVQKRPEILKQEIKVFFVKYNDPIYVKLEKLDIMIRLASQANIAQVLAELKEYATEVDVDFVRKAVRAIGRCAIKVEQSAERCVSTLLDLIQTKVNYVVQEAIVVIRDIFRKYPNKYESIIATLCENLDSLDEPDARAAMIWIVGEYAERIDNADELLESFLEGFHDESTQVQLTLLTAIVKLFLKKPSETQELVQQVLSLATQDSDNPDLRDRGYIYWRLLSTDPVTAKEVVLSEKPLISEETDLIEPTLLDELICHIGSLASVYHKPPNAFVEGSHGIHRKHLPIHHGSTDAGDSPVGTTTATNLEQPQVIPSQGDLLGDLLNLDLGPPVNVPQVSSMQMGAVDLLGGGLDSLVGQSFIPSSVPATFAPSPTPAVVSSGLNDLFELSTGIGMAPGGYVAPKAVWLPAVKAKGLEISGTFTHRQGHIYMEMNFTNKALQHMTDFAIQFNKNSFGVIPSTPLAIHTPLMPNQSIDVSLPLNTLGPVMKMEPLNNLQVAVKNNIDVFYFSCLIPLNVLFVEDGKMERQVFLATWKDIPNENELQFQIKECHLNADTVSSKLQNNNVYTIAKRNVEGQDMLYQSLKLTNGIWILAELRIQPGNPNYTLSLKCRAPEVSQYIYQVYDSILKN
Test [12] in a line: yeast V-ATPase proton transport modulators, S. cerevisiae, pHLuorin, HTS validation (AID 504600; in the data active = response above about 15%;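 note: plate controls were DMSO for no effect and reference compound for full effect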). The note with it: S. cerevisiae pHLuorin cytosolic pH, at 10 µM, stronger effect = higher value.
Test [13] relates to anti-desmoglein-3 scFv antibody binding to human DSG3. The experiment in a line: inhibitors of anti-DSG3 scFv binding to DSG3, pilot screen, biochemical, validation compound set, bead-based, flow cytometry (AID 588368;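 active = binding below the plate cutoff, the plate median minus 3 SD, with a reading above zero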;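 note: signal is the median channel fluorescence of bead-bound GFP antibody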). The note with it: Protein G beads, DSG3-Fc, scFv-GFP binding, at 10 µM, stronger effect = lower value.
Test [14] is described as follows: inhibitors of fungal efflux pumps CDR1, CDR2, MDR1, pilot screen, validation compound set, multiplex, phenotypic (AID 588506;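 active = efflux inhibition above 0.42, the validation set average plus 4 SD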;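 note: Nile Red retained in cells so higher fluorescence means more efflux inhibition; 0 = negative control wells and 1 = enniatin B 25 µM full block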). The note with it: S. cerevisiae pump-expressing triplex, Nile Red efflux flow cytometry; at 10 µM; stronger effect = higher value; the pumps come from Candida albicans.
In test [15] the target is ATP-binding cassette sub-family B member 6 (Homo sapiens) (UniProt Q9NP58). The experiment in a line: ABCB6 transporter inhibitors, pilot screen, K562-ABCB6 cells, flow cytometry, validation set (AID 588550;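 active = inhibition above the screen-wide mean plus 3 SD, about 51%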;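 note: 0% = DMSO wells and 100% = benzethonium chloride 70 µM positive control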). The note with it: K562-ABCB6 porphyrin accumulation, 1 h, at 10 µM, stronger effect = higher value.
Chain of ATP-binding cassette sub-family B member 6 (Homo sapiens) (Q9NP58 whole entry, looked up): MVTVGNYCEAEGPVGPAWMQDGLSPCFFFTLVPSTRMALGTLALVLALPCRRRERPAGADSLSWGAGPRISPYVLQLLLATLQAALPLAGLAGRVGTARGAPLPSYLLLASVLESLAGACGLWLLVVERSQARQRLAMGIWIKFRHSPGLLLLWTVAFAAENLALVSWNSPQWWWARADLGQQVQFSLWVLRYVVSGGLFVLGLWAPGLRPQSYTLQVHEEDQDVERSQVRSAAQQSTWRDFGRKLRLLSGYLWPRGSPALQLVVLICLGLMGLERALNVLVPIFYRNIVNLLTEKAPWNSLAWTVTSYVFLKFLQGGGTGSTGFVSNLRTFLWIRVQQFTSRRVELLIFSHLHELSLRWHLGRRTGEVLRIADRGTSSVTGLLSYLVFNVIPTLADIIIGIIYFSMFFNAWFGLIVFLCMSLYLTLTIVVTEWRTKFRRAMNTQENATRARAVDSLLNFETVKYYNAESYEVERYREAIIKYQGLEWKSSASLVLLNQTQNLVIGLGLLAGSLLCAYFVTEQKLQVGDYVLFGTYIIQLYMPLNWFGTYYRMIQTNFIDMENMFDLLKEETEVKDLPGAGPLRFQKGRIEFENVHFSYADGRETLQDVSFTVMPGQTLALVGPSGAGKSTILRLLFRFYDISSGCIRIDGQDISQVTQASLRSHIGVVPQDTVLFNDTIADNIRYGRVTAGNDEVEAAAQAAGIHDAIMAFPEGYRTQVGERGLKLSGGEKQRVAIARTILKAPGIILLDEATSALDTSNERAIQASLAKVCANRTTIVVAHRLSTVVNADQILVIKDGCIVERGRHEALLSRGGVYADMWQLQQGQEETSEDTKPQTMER
Test [16] in a line: promoters of myeloid differentiation in arrested cells, primary screen, cell-based, GFP/MAC1 double positive, flow cytometry, validation set (AID 588685;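 active = differentiation response of at least 50%, scaled between solvent and reference control, from cells with both markers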;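 note: compound exposure lasts four days before antibody staining and flow analysis; 0% = DMSO wells and 100% = 5 µM fulvestrant positive control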). The note with it: ER-HoxA9 marrow cells, stronger effect = higher value, normalized: vehicle 0, fulvestrant 100.

Chain of Integrin beta-1 (Homo sapiens) + Integrin alpha-4 (Homo sapiens) (P05556 whole entry, looked up): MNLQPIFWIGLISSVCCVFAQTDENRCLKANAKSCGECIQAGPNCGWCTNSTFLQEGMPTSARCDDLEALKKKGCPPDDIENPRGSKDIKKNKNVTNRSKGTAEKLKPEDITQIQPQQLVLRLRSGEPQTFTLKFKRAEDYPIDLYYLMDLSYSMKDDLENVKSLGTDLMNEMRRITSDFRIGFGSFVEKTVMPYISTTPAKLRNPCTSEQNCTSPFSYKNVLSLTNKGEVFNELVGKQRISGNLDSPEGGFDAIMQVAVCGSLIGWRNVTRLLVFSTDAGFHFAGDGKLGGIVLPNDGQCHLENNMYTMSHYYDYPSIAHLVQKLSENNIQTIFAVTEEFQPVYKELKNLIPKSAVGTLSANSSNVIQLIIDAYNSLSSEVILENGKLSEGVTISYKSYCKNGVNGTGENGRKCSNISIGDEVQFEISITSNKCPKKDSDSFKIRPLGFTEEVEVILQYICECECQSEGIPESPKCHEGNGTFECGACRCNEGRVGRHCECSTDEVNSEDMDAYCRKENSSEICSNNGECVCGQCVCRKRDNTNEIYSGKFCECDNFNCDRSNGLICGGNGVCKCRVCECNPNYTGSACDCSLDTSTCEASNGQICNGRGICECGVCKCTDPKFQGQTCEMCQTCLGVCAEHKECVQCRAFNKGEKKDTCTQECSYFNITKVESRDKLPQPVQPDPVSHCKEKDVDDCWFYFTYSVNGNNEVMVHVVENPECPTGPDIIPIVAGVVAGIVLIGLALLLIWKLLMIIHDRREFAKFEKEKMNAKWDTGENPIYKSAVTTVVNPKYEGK
Chain of Integrin beta-1 (Homo sapiens) + Integrin alpha-4 (Homo sapiens) (P13612 whole entry, looked up): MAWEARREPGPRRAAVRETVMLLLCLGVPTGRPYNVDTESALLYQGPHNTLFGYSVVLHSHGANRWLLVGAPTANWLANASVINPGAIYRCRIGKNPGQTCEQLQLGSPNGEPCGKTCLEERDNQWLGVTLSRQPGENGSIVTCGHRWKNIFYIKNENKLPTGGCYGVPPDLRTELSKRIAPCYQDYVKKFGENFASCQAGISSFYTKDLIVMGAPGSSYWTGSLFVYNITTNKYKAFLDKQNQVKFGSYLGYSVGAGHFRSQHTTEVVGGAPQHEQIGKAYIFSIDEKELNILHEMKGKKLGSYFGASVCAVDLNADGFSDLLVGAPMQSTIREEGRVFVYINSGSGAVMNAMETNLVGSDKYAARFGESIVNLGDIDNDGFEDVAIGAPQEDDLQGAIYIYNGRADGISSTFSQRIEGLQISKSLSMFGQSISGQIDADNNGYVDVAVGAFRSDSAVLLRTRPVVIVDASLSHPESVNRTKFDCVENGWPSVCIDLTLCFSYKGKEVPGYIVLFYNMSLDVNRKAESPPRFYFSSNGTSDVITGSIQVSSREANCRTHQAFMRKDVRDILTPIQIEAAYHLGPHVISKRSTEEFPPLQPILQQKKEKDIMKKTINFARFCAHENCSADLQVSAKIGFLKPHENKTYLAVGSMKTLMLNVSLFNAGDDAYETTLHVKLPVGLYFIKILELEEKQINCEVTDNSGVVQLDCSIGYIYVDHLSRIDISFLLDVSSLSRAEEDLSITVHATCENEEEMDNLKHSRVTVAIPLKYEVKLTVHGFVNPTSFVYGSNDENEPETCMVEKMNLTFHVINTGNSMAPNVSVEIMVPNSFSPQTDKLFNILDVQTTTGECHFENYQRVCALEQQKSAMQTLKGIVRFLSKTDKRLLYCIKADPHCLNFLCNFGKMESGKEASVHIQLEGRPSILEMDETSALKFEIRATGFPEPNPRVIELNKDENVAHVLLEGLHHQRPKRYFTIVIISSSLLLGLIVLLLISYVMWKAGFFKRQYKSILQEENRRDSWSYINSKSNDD

Consider `CCCCCC(=O)O[C@]1(C(C)=O)CC[C@H]2[C@@H]3CCC4=CC(=O)CC[C@]4(C)[C@H]3CC[C@@]21C`, for which the percent of DMSO control GFP in test [1] is 98.9% (inactive). The values for the GFP response vs DMSO in test [2] and in test [4] were 95.6% (inactive) and 108% (inactive), respectively. In addition, the percent response of DMSO control in test [3] is 94.5% (inactive). In test [5], the GFP response, % of DMSO is 98.1% (inactive). The double positive events in [6] stood at 60%. Besides, the vesicle binding response in test [6] is 153% (inactive). Further, the values for the inhibition in [7], in [11] and in [15] were -17.2% (inactive), 18.3% (inactive) and 2% (inactive), respectively. Also, the superoxide response (% of plate) in [8] was 105% (inactive). The aptamer binding inhibition in test [9] was 0% (inactive). The figures for the response in test [10] and in [12] were 6.12% (inactive) and -0.4% (inactive), respectively. The binding (% of control) in test [13] was 105% (inactive). The efflux inhibition (fraction of control) in [14] is -0.155 (inactive). The differentiation response in test [16] is -0.18% (inactive).
Turning to `CC12CCC(C(=O)NCc3ccccn3)(OC1=O)C2(C)C` (stereo not given), the percent of DMSO control GFP in test [1] was 102% (inactive). For the same compound, the values for the GFP response vs DMSO in test [2] and in [4] were 103% (inactive) and 98% (inactive), respectively. Moreover, the percent response of DMSO control in test [3] was 103% (inactive). The GFP response, % of DMSO in [5] was 103% (inactive). Moreover, the double positive events in test [6] was found to be 61.8%. The vesicle binding response in test [6] is 167% (inactive). The inhibition in test [7] is 1.59% (inactive); in test [11] it was 6.09% (inactive); in test [15], 33% (inactive). In addition, in test [8], the superoxide response (% of plate) is 92.4% (inactive). For the same compound, the aptamer binding inhibition in test [9] is 0% (inactive). Also, the figures for the response in test [10] and in [12] were -3.72% (inactive) and -2.31% (inactive), respectively. Moreover, the binding (% of control) in [13] was 104% (inactive). For the same compound, the efflux inhibition (fraction of control) in [14] was -0.24 (inactive). Further, the differentiation response in [16] was 5.67% (inactive).
Turning to `COc1ccccc1NC(=O)C12CCC(C)(C(=O)C1)C2(C)C` (stereo not given), in test [1], the percent of DMSO control GFP was 99.3% (inactive). For the same compound, the GFP response vs DMSO in [2] is 105% (inactive); in test [4] it was 124% (inactive). In addition, the percent response of DMSO control in [3] is 102% (inactive). The GFP response, % of DMSO in [5] was 109% (inactive). In addition, the double positive events in [6] is 63.5%. Besides, the vesicle binding response in test [6] was 173% (inactive). Besides, the inhibition in test [7] is -2.82% (inactive); in test [11] it was 15.9% (inactive); in [15], 1% (inactive). For the same compound, the superoxide response (% of plate) in test [8] was 121% (inactive). Moreover, in test [9], the aptamer binding inhibition was 5% (inactive). Also, the response in test [10] was -14.9% (inactive); in test [12], -0.35% (inactive). Besides, in test [13], the binding (% of control) was 102% (inactive). Besides, the efflux inhibition (fraction of control) in [14] was 0 (inactive). In test [16], the differentiation response is -4% (inactive).
For `COc1cccc(-n2cc(CNCc3c(C(=O)N(C)C)nc4ccc(Cl)cn34)cn2)c1`, the percent of DMSO control GFP in [1] is 103% (inactive). Further, the values for the GFP response vs DMSO in test [2] and in test [4] were 106% (inactive) and 90.1% (inactive), respectively. In addition, the percent response of DMSO control in test [3] is 111% (inactive). Besides, in test [5], the GFP response, % of DMSO was 99.9% (inactive). Moreover, the double positive events in [6] was found to be 61.4%. Besides, the vesicle binding response in test [6] was 171% (inactive). Besides, the values for the inhibition in [7], in [11] and in test [15] were -4.6% (inactive), -5.56% (inactive) and 19% (inactive), respectively. For the same compound, the superoxide response (% of plate) in test [8] is 106% (inactive). The aptamer binding inhibition in test [9] was 5% (inactive). Also, the response in test [10] is -6.24% (inactive); in [12], -0.56% (inactive). Moreover, the binding (% of control) in [13] is 98% (inactive). For the same compound, the efflux inhibition (fraction of control) in test [14] is -0.26 (inactive). The differentiation response in [16] is 10% (inactive).
For `COc1ccc(CC(=O)NCC2(c3ccc(OC)c(OC)c3)CCOCC2)cc1`, the percent of DMSO control GFP in test [1] was 103% (inactive). Moreover, the GFP response vs DMSO in test [2] is 96.3% (inactive); in test [4] it was 82.8% (inactive). Besides, in test [3], the percent response of DMSO control was 104% (inactive). In addition, in [5], the GFP response, % of DMSO is 89.7% (inactive). In [6], this compound returned a double positive events of 54%. Besides, the vesicle binding response in test [6] was 175% (inactive). The inhibition in [7] is 5.03% (inactive); in [11] it was -7.91% (inactive); in [15], -23% (inactive). Moreover, the superoxide response (% of plate) in [8] is 102% (inactive). Further, the aptamer binding inhibition in [9] was 8% (inactive). Also, the response in test [10] was -10.1% (inactive); in [12] it was 0.74% (inactive). The binding (% of control) in test [13] was 99.3% (inactive). In test [14], the efflux inhibition (fraction of control) is -0.35 (inactive). Also, in [16], the differentiation response was -12% (inactive).
